Screening results as filed in PubChem BioAssay.
Sampled rows, rich in hits. Any-hit rate of the full collection: about 4%.
Glioma ERSR ind: induces the endoplasmic reticulum stress response in human glioma cells. Potency, µM, inactives show at the top dose activation, most hits filed as activators. AID 602332. U87-MG GRP78 promoter luciferase reporter, 16 h. 420,000 compounds, 0.02% hits; active = well fitted activation curve with a large enough effect; note: potency is the fitted concentration of half-maximal effect; series mostly up to about 76 µM; % of control where 0% means no effect; nearly all actives have a fitted effect of over 35% in size
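Stably transfected U87-MG glioma cells carrying a GRP78-based luciferase sensor; 16 h compound incubation. Luminescence end-point read 10 min after Bright-Glo addition at room temperature.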
TRHR enhancer: TRH receptor (human) allosteric enhancement; P34981; TRHR cells, fluo-8 calcium fluorescence, EC20 TRH enhancement; enhancement, % at 2 µM; 360,000 compounds, 0.66% hits; AID 493056; in the data active = enhancement above about 30%; note: 0% is about no effect
Target sequence (P34981 whole entry, looked up): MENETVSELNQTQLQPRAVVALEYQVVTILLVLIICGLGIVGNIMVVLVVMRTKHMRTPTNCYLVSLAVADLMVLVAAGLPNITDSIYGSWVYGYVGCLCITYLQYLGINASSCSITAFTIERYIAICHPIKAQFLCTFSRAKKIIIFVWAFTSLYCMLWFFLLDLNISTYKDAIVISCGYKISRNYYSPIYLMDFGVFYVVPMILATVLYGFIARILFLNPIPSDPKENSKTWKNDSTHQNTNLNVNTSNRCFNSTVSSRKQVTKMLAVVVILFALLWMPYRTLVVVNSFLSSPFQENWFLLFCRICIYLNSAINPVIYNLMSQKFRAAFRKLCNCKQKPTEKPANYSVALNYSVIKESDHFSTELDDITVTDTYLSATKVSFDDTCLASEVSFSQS
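Enhancer read-out: after compound pinning and an initial kinetic agonist-mode read, an EC20 of TRH (10 nM final) was injected and fluo-8 calcium signal (Ex 480/Em 530) followed at 1 s/cycle for 100 cycles in TRHR-expressing cells.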
TRHR ag: agonists of human TRH receptor. P34981. 360,000 compounds, 0.18% hits. activation, % at 2 µM. TRHR cells, calcium flux fluo-8, FDSS agonist mode. AID 493084; note: 0% is about no effect
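Fluo-8-loaded TRHR cells; 10 s baseline, compound added, kinetic Ca2+ fluorescence read 1/s, agonist mode.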
D1 antag: antagonists of human D1 dopamine receptor; P21728; HEK293 TREx D1 cells, calcium flux, dopamine EC80; stronger effect = lower value; activity change, negative = inhibition, % at 10 µM; 360,000 compounds, 3.2% hits; in the data active = activity change below about -30%; note: % is set by controls: 0 for no effect and ±100 for the full control effect
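Inducible Hek293 Trex D1 cells (tetracycline, overnight, 30 C). Calcium dye 30–90 min RT. Antagonist mode: EC80 dopamine added after 180 s compound read.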
D1 PAM: human D1 dopamine receptor positive modulation | P21728 | HEK293 TREx D1 cells, calcium flux, dopamine EC20 potentiation | potentiation, % at 10 µM | 360,000 compounds, 0.036% hits | AID 504651; in the data active = potentiation above about 30%; note: 0% is about no effect
D1 agonist: agonists of human D1 dopamine receptor | P21728 | HEK293 T-REx D1 cells, calcium flux, agonist mode | activation, % at 2 µM | 360,000 compounds, 1% hits; note: 0% is about no effect
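Tetracycline-induced HEK293 TREx D1 cells, force-coupled to calcium signalling, were dye-loaded with a no-wash calcium kit. Compound was pin-added after a 10 s baseline. Fluorescence was read kinetically at 1 cycle/s for 180 s, with calcium rises flagged as agonism.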
Numbers without * were called inactive. Cut-off read from the data, not from the text of the source, unless noted: active = activation above about 30%; inactive = the rest.

`CCOC(=O)c1ccc(NC(=S)NCCc2ccccc2)cc1` gave Glioma ERSR ind -4%, TRHR enhancer 0, TRHR ag 1, D1 antag -38*, D1 PAM -7 and D1 agonist 28.
For O=C(NCCCN1CCOCC1)c1ccc(CSc2ccc(Cl)cc2)cc1 the results were Glioma ERSR ind -6%, TRHR enhancer -2, TRHR ag 0, D1 antag -35*, D1 PAM -14 and D1 agonist 24.
For Cc1nn(-c2ccccc2)c2c1/C(=N/O)CC(C)(C)C2 the results were Glioma ERSR ind 0%, TRHR enhancer -3, TRHR ag 0, D1 antag -3, D1 PAM -11 and D1 agonist 2.
`Cc1ccc(NC(=O)c2c(C)nc3sc(C(=O)Nc4ccc(F)cc4)c(N)c3c2-c2ccccc2Cl)c(C)c1` gave Glioma ERSR ind -1%, TRHR enhancer -2, TRHR ag 1, D1 antag -39*, D1 PAM 1 and D1 agonist 5.
Screening Cc1cccc2cc(C#N)c(SCC#N)nc12 returned Glioma ERSR ind -2%, TRHR enhancer -6, TRHR ag 6, D1 antag 9, D1 PAM 2 and D1 agonist 32*.
For COc1ccc(C2=C(Nc3ccccc3)c3ccccc3C2=O)cc1 the results were Glioma ERSR ind -6%, TRHR enhancer -12, TRHR ag -2, D1 antag -35*, D1 PAM -3 and D1 agonist 4.
`O=C(O)c1ccc(Cl)c(NC(=O)C2CCCN2S(=O)(=O)c2cccc3nsnc23)c1` (stereo unspecified) gave Glioma ERSR ind -3%, TRHR enhancer -7, TRHR ag 0, D1 antag -40*, D1 PAM -2 and D1 agonist 0.
For CC1(C)CCCC(C)(C)N1CC(O)COCCOc1ccc(Br)cc1 (stereo unspecified) the results were Glioma ERSR ind -5%, TRHR enhancer -5, TRHR ag 0, D1 antag -6, D1 PAM -2 and D1 agonist 39*.
Screening Cc1nc2ccccc2nc1CN1CCOc2ccc(C(C)(O)COc3ccccc3)cc2C1 (stereo unspecified) returned Glioma ERSR ind 1%.
For Nc1ccc(Sc2ccccc2)nc1 the results were Glioma ERSR ind 8%.
For COc1cccc(NC(=O)c2ccccc2OCC(=O)Nc2ccc(Br)cc2)c1 the results were Glioma ERSR ind -4%.
Screening O=C1[C@@H]2[C@H]3[C@H](O)[C@H](O)C/C(=N/OCc4ccccc4)[C@H]3CC[C@H]2C(=O)N1c1ccc(F)cc1F returned Glioma ERSR ind -3%.
For O=[N+]([O-])c1ccc(-c2ccc(/C=N/O)o2)cc1 the results were Glioma ERSR ind 3%, TRHR enhancer 6, TRHR ag 0, D1 antag 9, D1 PAM 0 and D1 agonist 2.
S=C(NCCc1ccc(Cl)cc1)NC1CC1 was read as Glioma ERSR ind 1%, TRHR enhancer -3, TRHR ag -2, D1 PAM -4 and D1 agonist -3.
For CC(C)c1nc2c(c(=O)n(C)c(=O)n2C)n1C the results were Glioma ERSR ind 2%, TRHR enhancer 6, TRHR ag 1, D1 antag -9, D1 PAM -6 and D1 agonist 1.
For CN1C(=O)/C(=C/c2cccc(Cl)c2)Sc2ccc(C(=O)N3CCCC3)cc21 the results were Glioma ERSR ind -3%, TRHR enhancer 23, TRHR ag 0, D1 antag -36*, D1 PAM 4 and D1 agonist 8.
Screening CCCCCCCC[n+]1cccc(C(=O)N(CC)CC)c1 returned Glioma ERSR ind -1%, TRHR enhancer 2, TRHR ag -1, D1 antag 10, D1 PAM 2 and D1 agonist 1.
COc1ccc(N2CCN(C(=O)CSc3nnc(NC(=O)C4CCC4)s3)CC2)cc1 was read as Glioma ERSR ind -2%, TRHR enhancer -2, TRHR ag 1, D1 antag -32*, D1 PAM -4 and D1 agonist 2.
